For assay [1], the target named is human Thyroid Receptor alpha (THRa1), THRA (gene 7067) (UniProt P10827). The assay is described as follows: ATG_THRa1_TRANS: Attagene TRANS-FACTORIAL HepG2 Assay for human Thyroid Receptor alpha (THRa1) (AID 2283014; active = hit-call score of the fitted dose curve at least 0.9, where 1 is the maximum). The method, boiled down:
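Measured here is mRNA from a GAL4-UAS reporter in transfected HepG2 cells carrying a Gal4-fused receptor, 24 h post-dose. DMSO served as negative control and baseline.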

Assay [2] has as its target human Retinoid X Receptor beta (RXRb), RXRB (gene 6257) (UniProt P28702). In words: ATG_RXRb_TRANS: Attagene TRANS-FACTORIAL HepG2 Assay for human Retinoid X Receptor beta (RXRb) (AID 2283013; active = hit-call score of the fitted dose curve at least 0.9, where 1 is the maximum). The gist of the method: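 Multiplexed TRANS reporter assay in HepG2; 24 h dosing; reporter mRNA by RT-PCR/CE fluorescence; gain-of-signal relative to DMSO.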
Read-out in assay [3]: E-selectin (Homo sapiens) (UniProt P16581)
The assay is described as follows: BSK_3C_Eselectin: BioMAP Diversity Plus: 3C Assay for Eselectin Biomarker Activity (AID 2283015).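 As to outcome: cell surface E-selectin protein quantified by ELISA 24 h after dosing.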 Conditions: primary human endothelial cells (HUVEC); actives raise or lower the signal. The gist of the method:
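Endpoint derived by bidirectional fitting against DMSO vehicle; signal is ELISA-detected E-selectin from primary HUVEC at 24 h post-dosing, with parallel SRB staining (0.1% SRB, 560 nm) flagging cytotoxicity.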

Read-out in assay [4]: Interleukin-1 alpha (IL1a), IL1A (gene 3552)
The assay is described as follows: BSK_BE3C_IL1a: BioMAP Diversity Plus: BE3C Assay for Interleukin-1 alpha (IL1a) Biomarker Activity (AID 2283016). Conditions: primary human bronchial epithelial cells; actives raise or lower the signal. The method, boiled down: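 Cultures of primary human bronchial epithelial cells receive test chemical. After 24 h, IL-1a is quantified by ELISA, while parallel wells are fixed in TCA and SRB-stained for total protein. Changes in either direction are fitted relative to DMSO.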

Read-out in assay [5]: Monocyte Chemoattractant Protein-1 (MCP1), CCL2 (gene 6347)
In words: BSK_3C_MCP1: BioMAP Diversity Plus: 3C Assay for Monocyte Chemoattractant Protein-1 (MCP1) Biomarker Activity (AID 2283017). Conditions: primary human endothelial cells (HUVEC); actives raise or lower the signal. The method, boiled down:
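Using human vascular primary endothelium, researchers measured MCP-1 by ELISA 24 h after treatment, with DMSO serving as negative control for bidirectional fitting.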

Read-out in assay [6]: Monocyte Chemoattractant Protein-1 (MCP1), CCL2 (gene 6347)
The assay is described as follows: BSK_4H_MCP1: BioMAP Diversity Plus: 4H Assay for Monocyte Chemoattractant Protein-1 (MCP1) Biomarker Activity (AID 2283018). The following applies: primary human endothelial cells (HUVEC); actives raise or lower the signal. The gist of the method: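 Readout: MCP-1 ELISA on compound-treated HUVEC, sampled 24 h post-dosing. Baseline and negative control DMSO; bidirectional fit. Overt toxicity checked alongside by sulforhodamine B protein staining at time of biomarker measurement.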

Read-out in assay [7]: Human Leukocyte Antigen - DR isotype (HLADR), HLA-DRA (gene 3122)
The assay is described as follows: BSK_3C_HLADR: BioMAP Diversity Plus: 3C Assay for Human Leukocyte Antigen - DR isotype (HLADR) Biomarker Activity (AID 2283019).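 As to outcome: ELISA of cell-surface HLA-DR on HUVEC 24 h after dosing.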 The following applies: primary human endothelial cells (HUVEC); actives raise or lower the signal. The method, boiled down:
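Compound added to primary HUVEC cultures, 24 h incubation, then HLA-DR determined by ELISA; endpoint derived by bidirectional fitting relative to DMSO negative control.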

Read-out in assay [8]: Interleukin-8 (IL8), CXCL8 (gene 3576)
In words: BSK_3C_IL8: BioMAP Diversity Plus: 3C Assay for Interleukin-8 (IL8) Biomarker Activity (AID 2283020). Conditions: primary human endothelial cells (HUVEC); actives raise or lower the signal. The gist of the method:
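Human vascular endothelial cells (umbilical vein) in the 3C system; IL-8 level detected by ELISA at 24 h post-dose, with DMSO as baseline.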

Structures are written as SMILES. Inconclusive results are not listed. Activity calls are given as the source filed them. The calls were made as follows, unless noted: active = hit-call score of the fitted dose curve at least 0.9, where 1 is the maximum; inactive = score below 0.9.

As usually defined, the AC50 is the midpoint of the concentration-response curve, whichever way the signal moves.

Sequence of E-selectin (Homo sapiens) (P16581 whole entry, looked up): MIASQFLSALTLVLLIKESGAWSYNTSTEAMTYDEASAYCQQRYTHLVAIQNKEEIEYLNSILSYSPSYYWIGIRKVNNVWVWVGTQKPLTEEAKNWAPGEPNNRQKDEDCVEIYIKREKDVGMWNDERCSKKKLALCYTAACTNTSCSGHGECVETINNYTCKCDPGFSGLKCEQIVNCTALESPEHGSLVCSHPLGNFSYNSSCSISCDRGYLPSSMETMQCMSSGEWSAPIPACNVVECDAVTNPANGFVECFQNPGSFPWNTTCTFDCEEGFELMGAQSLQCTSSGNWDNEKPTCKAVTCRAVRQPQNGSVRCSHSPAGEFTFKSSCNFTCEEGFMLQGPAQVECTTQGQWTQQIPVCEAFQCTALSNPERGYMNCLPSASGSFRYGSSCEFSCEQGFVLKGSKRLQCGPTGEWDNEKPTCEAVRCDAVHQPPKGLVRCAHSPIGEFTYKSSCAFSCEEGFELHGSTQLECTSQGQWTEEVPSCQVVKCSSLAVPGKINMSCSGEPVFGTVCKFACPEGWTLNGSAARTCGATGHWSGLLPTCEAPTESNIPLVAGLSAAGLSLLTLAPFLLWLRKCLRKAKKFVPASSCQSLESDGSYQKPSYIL
Sequence of human Thyroid Receptor alpha (THRa1), THRA (gene 7067) (P10827 whole entry, looked up, the tested form may be a part): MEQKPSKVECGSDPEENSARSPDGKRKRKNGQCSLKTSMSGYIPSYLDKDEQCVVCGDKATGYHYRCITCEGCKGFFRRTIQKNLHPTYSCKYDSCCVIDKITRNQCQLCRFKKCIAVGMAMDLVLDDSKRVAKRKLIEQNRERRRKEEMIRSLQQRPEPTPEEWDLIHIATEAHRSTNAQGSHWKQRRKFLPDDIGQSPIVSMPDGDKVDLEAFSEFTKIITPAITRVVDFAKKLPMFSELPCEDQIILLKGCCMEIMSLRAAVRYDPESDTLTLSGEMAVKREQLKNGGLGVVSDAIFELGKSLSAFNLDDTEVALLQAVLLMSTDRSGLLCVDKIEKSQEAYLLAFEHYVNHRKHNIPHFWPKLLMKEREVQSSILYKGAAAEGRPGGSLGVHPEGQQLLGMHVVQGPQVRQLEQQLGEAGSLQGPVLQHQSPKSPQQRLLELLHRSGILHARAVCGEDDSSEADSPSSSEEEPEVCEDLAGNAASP
Sequence of human Retinoid X Receptor beta (RXRb), RXRB (gene 6257) (P28702 whole entry, looked up): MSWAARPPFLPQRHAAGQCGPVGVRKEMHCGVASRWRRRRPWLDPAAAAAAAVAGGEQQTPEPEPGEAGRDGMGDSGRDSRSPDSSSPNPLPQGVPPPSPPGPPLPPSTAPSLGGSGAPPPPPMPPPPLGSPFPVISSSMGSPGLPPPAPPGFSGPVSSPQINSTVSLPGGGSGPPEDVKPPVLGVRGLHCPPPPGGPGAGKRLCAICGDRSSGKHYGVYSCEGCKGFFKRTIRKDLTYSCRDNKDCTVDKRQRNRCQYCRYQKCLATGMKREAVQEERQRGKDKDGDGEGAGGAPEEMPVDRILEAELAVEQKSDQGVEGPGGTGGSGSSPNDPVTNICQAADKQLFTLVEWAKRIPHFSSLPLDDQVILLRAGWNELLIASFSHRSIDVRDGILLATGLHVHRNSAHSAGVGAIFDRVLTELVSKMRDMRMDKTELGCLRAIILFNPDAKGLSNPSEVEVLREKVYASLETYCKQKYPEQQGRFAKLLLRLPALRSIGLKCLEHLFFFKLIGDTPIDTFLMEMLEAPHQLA

For the compound `COC(C(=O)O)c1ccccc1` (stereo unspecified), the AC50 in assay [1] is 62.9 µM (active).

Turning to `CC1CCC(C(C)CS)CC1S` (stereo unspecified), the AC50 was 59.9 µM (active) in assay [2]; 30.6 µM (active) in assay [3]; 20 µM (active) in assay [4]; 20 µM (active) in assay [5]; 20 µM (active) in assay [6]; 35.1 µM (active) in assay [7]. The outcome in assay [8] was inactive.

Turning to `O=C(O)COCCN1CCN(C(c2ccccc2)c2ccc(Cl)cc2)CC1` (stereo unspecified), the call in assay [1] was inactive.

With `CCCCCCCCC`, the compound was classed as inactive in assay [1].

On to `O=C(O)CCCCCCCCCCC(=O)O`, for which the call in assay [1] was inactive.

Regarding `FC1(F)C(F)(F)C(F)(F)C2(F)C(F)(C1(F)F)C(F)(F)C(F)(F)C1(F)C(F)(F)C(F)(F)C(F)(F)C(F)(F)C12F` (stereo unspecified), the outcome in assay [1] was inactive.

As for `CC(C)(COC(=O)c1ccccc1)COC(=O)c1ccccc1`, the outcome in assay [2] and in assay [4] was inactive. Moreover, the AC50 is 20 µM (active) in assay [3], 34.4 µM (active) in assay [5], 11.3 µM (active) in assay [6] and 27.8 µM (active) in assay [7].

For `CCN(CC)CCOC(=O)c1ccc(N)cc1`, the result in assay [2] and in assay [1] was inactive.

As for `CC(C)=CCCC(C)CC=O` (stereo unspecified), the compound was classed as inactive in assay [2] and in assay [1].

With `CC1(C)[C@H](C(=O)OCc2cccc(Oc3ccccc3)c2)[C@@H]1C=C(Cl)Cl`, the compound was called inactive in assay [1].

On to `O=C1OC2(c3cc(Br)c(O)c(Br)c3Oc3c2cc(Br)c(O)c3Br)c2c(Cl)c(Cl)c(Cl)c(Cl)c21`, for which the AC50 in assay [3] is 5.06 µM (active); in assay [4], 0.967 µM (active); in assay [5], 4.82 µM (active); in assay [6], 1.57 µM (active); in assay [7], 2.68 µM (active).

As for `O=c1[nH]c(=O)n([C@H]2CCCO2)cc1F`, in assay [1], the call was inactive.

As for `O=[N+]([O-])c1cc(C(F)(F)F)ccc1Cl`, the result in assay [3], in assay [4], in assay [5], in assay [6] and in assay [7] was inactive.

As to `CCC(C(=O)NC(N)=O)c1ccccc1` (stereo unspecified), in assay [1], the call was inactive.

In the case of `CNC[C@H](O)c1cccc(O)c1`, the AC50 in assay [2] is 33.9 µM (active). Further, the call in assay [1], in assay [3], in assay [4], in assay [5], in assay [6] and in assay [7] was inactive.

As for `CC(C)(C)c1n[nH]c(=S)n(N)c1=O`, the compound was classed as inactive in assay [2] and in assay [1].

With `CC(=O)O[C@H](CC(=O)[O-])C[N+](C)(C)C`, in assay [1], the outcome was inactive.

`CCCCC(CC)COC(=O)/C=C\C(=O)OCC(CC)CCCC` (stereo unspecified): the outcome in assay [3], in assay [4], in assay [5], in assay [6] and in assay [7] was inactive.

`CSc1nc(NC2CC2)nc(NC(C)(C)C)n1`: the AC50 in assay [2] is 22.7 µM (active). In addition, in assay [1], the call was inactive.

For the compound `CCCCCCCCCCCCCCCCCC(=O)OCC(CC)CCCC` (stereo unspecified), the call in assay [2], in assay [3], in assay [4], in assay [5], in assay [6] and in assay [7] was inactive.

Turning to `Cc1ccc(C=O)cc1`, the result in assay [1] was inactive.

`CC[C@]12CCCN3CCc4c(n(c5ccccc45)[C@@](O)(C(=O)OC)C1)[C@@H]32`: the call in assay [2] was inactive. In addition, the AC50 in assay [1] is 28.5 µM (active).

(Values after PubChem BioAssay (EPA / NIEHS).)
